Records with an inconclusive call do not appear. A number with no mark means an inactive call. Calls come from the whole dose curve; as a rule, active = well fitted curve in the direction sought with a large enough effect in the signal ratio; inconclusive = small, poorly fitted or top-dose-only effect, or effect the other way, or a change in a side signal; inactive = no such curve, though single readings can be large or run the other way; the % refers to the signal ratio.
target: Lutropin-choriogonadotropic hormone receptor (Homo sapiens) (UniProt P22888); test: Counterscreen for Agonists of Thyroid Stimulating Hormone Receptor: HTRF Activity in a Luteinizing Hormone Receptor Cell Line; conditions: HEK293-LHR cells, cAMP HTRF ratio, 30 min; series mostly up to 91.7 µM; activation (cAMP increase): at the top concentration
Excerpt: NIH Chemical Genomics Center [NCGC] NIH Molecular Libraries Screening Centers Network [MLSCN] MLSCN Grant: 1 X01 MH080680-01 PI Name: Dr. Marvin Gershengorn, NIH NCGC Assay Overview: Confirmation of Thyroid Stimulating Hormone Receptor Agonists TSH is an alpha/beta heterodimeric glycoprotein hormone secreted from the anterior pituitary gland which belongs to the glycoprotein hormone family. The actions of TSH are mediated by a seven-transmembrane receptor, which upon TSH binding couples preferentially to the G-alpha (s) protein (Gs), resulting in activation of adenylate cyclase and increase in cyclic adenosine 3', 5' monophosphate (cAMP). The TSH receptor (THSR) is mainly expressed in thyroid follicular cells and regulates their growth and function. Recombinant TSH is used to activate TSHR in patients with thyroid cancer receiving thyroid hormone suppression therapy and to screen for residual tumor after surgery, but it is expensive and must be administered intramuscularly. An orally active small molecule TSHR agonist would serve as an invaluable research tool for studying TSHR pharmacology and physiology, and would have multiple advantages in therapeutic settings. However, no selective small molecule agonist of the TSH receptor exists, and no small molecule screen for TSHR agonists has ever been reported. In order to confirm specificity of the compounds to the TSHR, a confirmatory assay was conducted on a similar family member, the Luteinizing Hormone (LH) receptor, transfected into a HEK 293 cell line, using an orthogonal detection technology to measure cAMP stimulation: antibody-based Homogeneous Time Resolved Fluorescence (HTRF).
NCGC Assay Protocol Summary: Homogeneous Time Resolved Fluorescence (HTRF) cAMP Assay. HEK 293 cells stably transfected with a vector containing the LH receptor and maintained under hygromycin selection were obtained from the laboratory of Dr. Marvin Gershengorn. Compounds were assayed using a HTRF cAMP detection kit (Cisbio) on the LH receptor transfected cell line. Briefly, 750 cells were plated in 2.5 ul/well of complete media (DMEM containing 10 % FCS, and 100 uM RO 20-1724) in 1536 well solid bottom white plates and 23 nl/well compound in DMSO solution or controls was added. Following 30 minute incubation at room temperature, 2.5 ul/well of labeled d2 cAMP and 2.5 ul/well of anti-cAMP antibody (both diluted 1:20 in lysis buffer) were added to each well using a flying reagent dispenser (Aurora Discovery, San Diego) . Plates were measured using the Envision plate reader (PerkinElmer, Boston, MA) with excitation at 330 nm and emissions of 615 nm and 660 nm. Keywords: Luteinizing hormone LH, Thyroid-stimulating hormone TSH, TSHR, TSHR agonist, quantitative high throughput screening, qHTS, HTS, probe identification, CNG, cAMP, cyclic nucleotide gated ion channel PubChem

Sequence of Lutropin-choriogonadotropic hormone receptor (Homo sapiens) (P22888 whole entry, looked up): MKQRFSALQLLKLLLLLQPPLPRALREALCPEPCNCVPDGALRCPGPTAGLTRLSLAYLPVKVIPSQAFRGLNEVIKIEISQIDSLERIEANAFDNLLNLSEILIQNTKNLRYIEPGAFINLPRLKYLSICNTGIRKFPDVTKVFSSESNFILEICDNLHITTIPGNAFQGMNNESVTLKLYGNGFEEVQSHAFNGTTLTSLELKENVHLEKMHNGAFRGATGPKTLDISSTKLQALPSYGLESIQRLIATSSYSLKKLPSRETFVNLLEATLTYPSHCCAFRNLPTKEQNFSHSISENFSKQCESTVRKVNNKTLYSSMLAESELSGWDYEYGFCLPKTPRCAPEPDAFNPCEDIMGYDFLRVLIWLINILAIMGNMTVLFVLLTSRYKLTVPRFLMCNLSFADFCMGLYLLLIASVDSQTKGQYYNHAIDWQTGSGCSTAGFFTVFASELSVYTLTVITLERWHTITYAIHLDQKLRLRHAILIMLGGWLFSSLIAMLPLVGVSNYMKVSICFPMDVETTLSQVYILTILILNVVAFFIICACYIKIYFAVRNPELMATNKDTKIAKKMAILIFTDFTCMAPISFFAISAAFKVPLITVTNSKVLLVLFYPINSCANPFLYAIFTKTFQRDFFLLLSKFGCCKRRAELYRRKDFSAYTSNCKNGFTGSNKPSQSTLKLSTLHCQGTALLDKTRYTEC

SMILES | activation (cAMP increase) [%]
NC(=O)c1nsc(C(=O)N(CC(=O)NCc2ccc3c(c2)OCO3)C2CCCC2)c1N | 2.94
O=C1CC(c2ccccc2)CC2=C1C(c1ccco1)n1nc(C(F)(F)F)nc1N2 (configuration not stated) | 3.49
O=C(COC(=O)C12CC3CC(CC(O)(C3)C1)C2)NCc1ccco1 | 1.68
CCn1c(=O)c(C(=O)CN2CCCc3ccccc32)c(N)n(Cc2ccccc2)c1=O | 2.69
CC(NC(=O)COC(=O)c1ccco1)C12CC3CC(CC(C3)C1)C2 (configuration not stated) | 3.79
COc1ccc(C(=O)N(Cc2ccco2)Cc2cccs2)cc1 | 3.2
COc1cc(OC)cc(C(=O)N(Cc2ccco2)Cc2cccs2)c1 | 1.68
O=C1C2C3CCCC3=C3CCCC3C2C(=O)N1c1ccccc1Cl (configuration not stated) | 1.18
COc1ccc(C2Nc3ccccc3C(=O)N2Cc2ccco2)cc1COc1ccc(NC(C)=O)cc1 (configuration not stated) | 3.62
O=C1C2C3CCCC3=C3CCCC3C2C(=O)N1c1ccc(Cl)cc1 (configuration not stated) | 2.44
COc1ccc(C2Nc3ccccc3C(=O)N2Cc2ccco2)cc1COc1ccc([N+](=O)[O-])cc1 (configuration not stated) | 1.81
COc1ccc(C2Nc3cccc(O)c3C(=O)N2Cc2ccccc2)cc1COc1ccc(NC(C)=O)cc1 (configuration not stated) | 3.62
O=C1CC(c2ccco2)CC2=C1C(c1ccccc1)n1nc(C(F)(F)F)nc1N2 (configuration not stated) | 2.99
COc1ccc(C2Nc3ccccc3C(=O)N2Cc2ccco2)cc1COc1c(C)cccc1C (configuration not stated) | 2.23
Cc1sc2ncn(/N=C/c3cn(-c4ccccc4)nc3-c3ccccc3)c(=O)c2c1C | 2.31
O=C(COC(=O)C12CC3CC(CC(C3)C1)C2)NCc1ccco1 | 2.36
O=C1C2C3CCCC3=C3CCCC3C2C(=O)N1c1ccc(F)cc1 (configuration not stated) | 0.715
O=C(COC(=O)C12CC3CC(CC(C3)C1)C2)NCC1CCCO1 (configuration not stated) | 3.45
COc1cc(OC)c(C(=O)N(Cc2ccco2)Cc2cccs2)cc1OC | 1.72
NC(=O)c1nsc(C(=O)N(CC(=O)NC2CCCC2)Cc2ccc3c(c2)OCO3)c1N | 3.37
O=C1C2C3CCCC3=C3CCCC3C2C(=O)N1c1cccc(Cl)c1 (configuration not stated) | 1.77
Cc1nn(-c2ccccc2)c(N2CCCC2)c1/C=N/n1cnc2scc(-c3ccccc3)c2c1=O | 2.52
O=c1c2c(-c3ccccc3)csc2ncn1/N=C/c1cn(-c2ccccc2)nc1-c1cccs1 | 1.85
NC(=O)c1nsc(C(=O)N(CC(=O)NCc2ccc3c(c2)OCO3)C2CCCCC2)c1N | 1.56
COc1ccc(C(=O)N(Cc2ccco2)Cc2cccs2)c(O)c1 | 2.94
O=C(COC(=O)C12CC3CC(CC(Br)(C3)C1)C2)NCc1ccco1 | 4.71
O=C(COC(=O)C12CC3CC(CC(Cl)(C3)C1)C2)NCc1ccco1 | 4.42

Source: PubChem BioAssay AID1402 (National Center for Advancing Translational Sciences (NCATS), 2008)
